A number with no mark means an inactive call. No rule for the calls is given here.
tested on: Aerobactin synthetase IucA (Klebsiella pneumoniae hvKP1); experiment: IucA enzyme inhibition, primary screen, biochemical, Spectrum library (AID 1346200); conditions: malachite green pyrophosphate, A620, at 8 µM, hits give low values;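 also: 100% = wells without compound and 0% = wells lacking enzyme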

Row | Compound | activity remaining
1 | Clc1ccccc1CN1CCc2sccc2C1 | 109%
2 | CCCCCC(=O)O[C@]1(C(C)=O)CCC2C3CCC4=CC(=O)CC[C@]4(C)C3CC[C@@]21C (stereo not given in full) | 109%
3 | COc1ccc(-c2cc(=O)c3c(O)c(OC)c(OC)c(OC)c3o2)cc1OC | 80.1%
4 | COc1ccc(-c2oc3cc(OC)c(OC)c(OC)c3c(=O)c2OC)cc1OC | 83.1%
5 | CC(C)(C)CC(C)(C)c1ccc(O)c(Cc2ccc(Cl)cc2Cl)c1 | 110%
6 | C=C1C(C2(C)C=CC(=O)C(C)(C)C2CC(=O)OC)CC[C@@]2(C)[C@H](c3ccoc3)OC(=O)C3OC132 (stereo not given in full) | 105%
7 | O=C(O)c1cc(O)c2c(c1)[C@@H]([C@H]1c3cc(C(=O)O)cc(O)c3C(=O)c3c(O[C@H]4O[C@H](CO)[C@@H](O)[C@H](O)[C@H]4O)cccc31)c1cccc(O[C@H]3O[C@H](CO)[C@@H](O)[C@H](O)[C@H]3O)c1C2=O | 98.9%
8 | Cc1ccsc1/C=C/C1=NCCCN1C | 123%
9 | CCN(CCO)CCCC(C)Nc1ccnc2cc(Cl)ccc12 (stereo not given) | 109%
10 | CC(=O)C1CC[C@H]2C3CC[C@H]4C[C@H](O)CC[C@]4(C)C3CC[C@]12C (stereo not given in full) | 93.6%
11 | C/C=C(/C(=C/C)c1ccc(O)cc1)c1ccc(O)cc1 | 115%
12 | CC1(C)O[C@@H]2CC3C4CCC5=CC(=O)C=C[C@]5(C)[C@@]4(F)[C@@H](O)C[C@]3(C)[C@]2(C(=O)CO)O1 (stereo not given in full) | 116%
13 | NC[C@@H]1O[C@H](O[C@@H]2[C@@H](CO)OC(O[C@@H]3[C@@H](O)[C@H](N)C[C@H](N)[C@H]3O[C@H]3O[C@H](CO)[C@@H](O)[C@H](O)[C@H]3N)[C@@H]2O)[C@H](N)[C@@H](O)[C@@H]1O (stereo not given in full) | 97.1%
14 | COc1cc2c(cc1OC)C(=O)C(CC1CCN(Cc3ccccc3)CC1)C2 (stereo not given) | 107%
15 | CN[C@@H]1[C@@H](O[C@H]2O[C@H](CO)[C@@H](N)[C@H](O)[C@H]2O)O[C@H]2C[C@@H](N)[C@H](O[C@H]3[C@H](O)[C@@H](O)[C@H](N)C[C@@H]3N)O[C@@H]2[C@@H]1O | 124%
16 | C=C1CCC2[C@](C)(CO)[C@H](O)CC[C@@]2(C)[C@@H]1C/C=C1/C(=O)OC[C@H]1O (stereo not given in full) | 108%
17 | Cc1cccc(C(=O)O)c1O | 91.3%
18 | O=c1ccc2ccccc2o1 | 124%

Row | Compound | activity remaining
19 | O=c1c(O)c(-c2ccc(O)c(O)c2)oc2c(O[C@@H]3O[C@H](CO)[C@H](O)[C@@H](O)[C@H]3O)c(O)cc(O)c12 | 96.1%
20 | C=C1CC[C@@]2(OC1)O[C@H]1CC3C4CC=C5C[C@@H](O)C[C@@H](O)[C@]5(C)C4CC[C@]3(C)[C@H]1[C@@H]2C (stereo not given in full) | 113%
21 | CC1C/C=C/C=C/C=C/C=C/C(O[C@@H]2O[C@H](C)[C@@H](O)[C@H](N)[C@@H]2O)CC2OC(O)(CC(O)CC3OC3/C=C/C(=O)O1)CC(O)C2C(=O)O (stereo not given in full) | 118%
22 | CNc1ccccc1C(=O)N1CCc2c([nH]c3ccccc23)C1=O | 106%
23 | CC12CCC3C(=CCc4cc(O)ccc43)C1CCC2=O (stereo not given) | 108%
24 | CCCCOC(=O)c1ccc(N)cc1 | 85.9%
25 | CCCCC(=O)Oc1ccccc1C(=O)O | 85.8%
26 | Cc1cc(O)c(C=O)c(O)c1C(=O)O | 124%
27 | O[C@H]1[C@H](O)[C@@H](O)C2OC[C@H]1O2 | 119%
28 | C[C@]12CCC3c4ccc(O)cc4CCC3C1CC[C@@H]2O (stereo not given in full) | 125%
29 | CC(=O)Oc1cc(OC(C)=O)c2c(c1)O[C@H](c1ccc(OC(C)=O)c(OC(C)=O)c1)[C@H](OC(C)=O)C2 | 108%
30 | C=C(C)C1(O)OC(=O)C=C1OC (stereo not given) | 124%
31 | CCC(=O)O[C@H]1CCC2C3CCc4cc(O)ccc4C3CC[C@@]21C (stereo not given in full) | 101%
32 | NC(=O)NC1NC(=O)NC1=O (stereo not given) | 113%
33 | COC(=O)[C@@H]1C(O)CC[C@H]2CN3CCc4c([nH]c5ccccc45)[C@@H]3C[C@@H]21 (stereo not given in full) | 96.8%
34 | CCN(CCCc1ccccc1)CCCc1ccccc1 | 109%
35 | CC(C)(O)[C@@H]1CC[C@](C)([C@H]2[C@@H](O)C[C@@]3(C)C4C[C@H](O[C@@H]5O[C@H](CO)[C@@H](O)[C@H](O)[C@H]5O)C5C(C)(C)[C@@H](O[C@@H]6OC[C@@H](O)[C@H](O)[C@H]6O)CC[C@@]56C[C@@]46CC[C@]23C)O1 (stereo not given in full) | 93%
